Columns and labels:
[1] = target: T1, Serine/threonine-protein kinase TBK1 (Homo sapiens) (UniProt Q9UHD2); details: at 10 µM
T1 sequence (whole entry): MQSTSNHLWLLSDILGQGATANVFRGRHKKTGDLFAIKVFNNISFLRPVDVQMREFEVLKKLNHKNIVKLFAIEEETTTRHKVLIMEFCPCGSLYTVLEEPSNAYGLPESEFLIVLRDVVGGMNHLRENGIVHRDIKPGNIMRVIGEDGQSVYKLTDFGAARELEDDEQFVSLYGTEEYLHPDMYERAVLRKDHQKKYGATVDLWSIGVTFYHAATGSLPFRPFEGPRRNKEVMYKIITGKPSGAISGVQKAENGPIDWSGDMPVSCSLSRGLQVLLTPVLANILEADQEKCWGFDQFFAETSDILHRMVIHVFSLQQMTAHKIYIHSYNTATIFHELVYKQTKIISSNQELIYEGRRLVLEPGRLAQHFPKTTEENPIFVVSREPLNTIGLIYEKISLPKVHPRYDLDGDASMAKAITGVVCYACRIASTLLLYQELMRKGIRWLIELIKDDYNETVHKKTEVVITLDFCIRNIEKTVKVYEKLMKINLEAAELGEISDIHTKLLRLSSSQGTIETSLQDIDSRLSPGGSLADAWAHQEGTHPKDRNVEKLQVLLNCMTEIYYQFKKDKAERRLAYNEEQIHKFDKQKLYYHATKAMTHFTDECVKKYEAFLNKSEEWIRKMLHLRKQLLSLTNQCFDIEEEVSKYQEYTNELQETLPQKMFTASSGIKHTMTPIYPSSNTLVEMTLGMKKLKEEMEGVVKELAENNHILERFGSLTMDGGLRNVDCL

[2] = target: T2, TGF-beta receptor type-1 (Homo sapiens) (UniProt P36897); details: at 1 µM
T2 sequence (whole entry): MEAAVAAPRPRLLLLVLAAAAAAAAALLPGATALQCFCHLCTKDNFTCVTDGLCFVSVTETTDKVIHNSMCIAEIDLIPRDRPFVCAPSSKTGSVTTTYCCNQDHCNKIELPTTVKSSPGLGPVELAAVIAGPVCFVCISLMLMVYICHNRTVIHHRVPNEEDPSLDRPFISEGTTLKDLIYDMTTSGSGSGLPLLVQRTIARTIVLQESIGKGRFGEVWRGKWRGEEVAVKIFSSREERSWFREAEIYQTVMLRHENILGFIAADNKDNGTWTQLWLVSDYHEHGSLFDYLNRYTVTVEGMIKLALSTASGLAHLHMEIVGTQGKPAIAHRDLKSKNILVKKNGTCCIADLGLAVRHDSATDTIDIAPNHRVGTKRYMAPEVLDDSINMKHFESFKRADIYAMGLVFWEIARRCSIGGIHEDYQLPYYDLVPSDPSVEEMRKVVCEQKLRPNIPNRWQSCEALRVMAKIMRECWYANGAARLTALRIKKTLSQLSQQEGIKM

[3] = target: T2, TGF-beta receptor type-1 (Homo sapiens); details: at 10 µM
[4] = target: Insulin-like growth factor 1 receptor (Homo sapiens) (UniProt P08069); details: at 1 µM
[5] = target: Insulin-like growth factor 1 receptor (Homo sapiens) (UniProt P08069); details: at 10 µM
[6] = target: T3, Inhibitor of nuclear factor kappa-B kinase subunit alpha (Homo sapiens) (UniProt O15111); details: at 1 µM
T3 sequence (whole entry): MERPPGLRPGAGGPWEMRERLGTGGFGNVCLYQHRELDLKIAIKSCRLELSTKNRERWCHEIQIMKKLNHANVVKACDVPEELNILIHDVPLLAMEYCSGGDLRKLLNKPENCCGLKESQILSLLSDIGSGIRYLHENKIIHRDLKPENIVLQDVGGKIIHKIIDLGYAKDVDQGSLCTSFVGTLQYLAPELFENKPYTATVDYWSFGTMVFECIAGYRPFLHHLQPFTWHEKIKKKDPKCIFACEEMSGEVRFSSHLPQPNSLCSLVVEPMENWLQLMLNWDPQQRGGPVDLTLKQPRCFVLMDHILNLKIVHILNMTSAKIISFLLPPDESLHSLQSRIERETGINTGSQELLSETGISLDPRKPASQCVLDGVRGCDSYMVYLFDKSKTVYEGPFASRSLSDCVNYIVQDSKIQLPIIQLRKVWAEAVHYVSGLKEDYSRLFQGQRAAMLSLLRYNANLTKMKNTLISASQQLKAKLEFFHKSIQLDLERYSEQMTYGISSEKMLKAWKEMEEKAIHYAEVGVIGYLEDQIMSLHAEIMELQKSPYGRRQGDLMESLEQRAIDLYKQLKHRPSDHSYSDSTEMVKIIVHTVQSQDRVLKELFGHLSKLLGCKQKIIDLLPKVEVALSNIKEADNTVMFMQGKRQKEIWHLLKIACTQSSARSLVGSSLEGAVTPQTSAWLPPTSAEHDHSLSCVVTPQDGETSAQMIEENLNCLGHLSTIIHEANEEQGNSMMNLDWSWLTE

[7] = target: T3, Inhibitor of nuclear factor kappa-B kinase subunit alpha (Homo sapiens); details: at 10 µM
[8] = target: T4, Inhibitor of nuclear factor kappa-B kinase subunit beta (Homo sapiens) (UniProt O14920); details: at 1 µM
T4 sequence (whole entry): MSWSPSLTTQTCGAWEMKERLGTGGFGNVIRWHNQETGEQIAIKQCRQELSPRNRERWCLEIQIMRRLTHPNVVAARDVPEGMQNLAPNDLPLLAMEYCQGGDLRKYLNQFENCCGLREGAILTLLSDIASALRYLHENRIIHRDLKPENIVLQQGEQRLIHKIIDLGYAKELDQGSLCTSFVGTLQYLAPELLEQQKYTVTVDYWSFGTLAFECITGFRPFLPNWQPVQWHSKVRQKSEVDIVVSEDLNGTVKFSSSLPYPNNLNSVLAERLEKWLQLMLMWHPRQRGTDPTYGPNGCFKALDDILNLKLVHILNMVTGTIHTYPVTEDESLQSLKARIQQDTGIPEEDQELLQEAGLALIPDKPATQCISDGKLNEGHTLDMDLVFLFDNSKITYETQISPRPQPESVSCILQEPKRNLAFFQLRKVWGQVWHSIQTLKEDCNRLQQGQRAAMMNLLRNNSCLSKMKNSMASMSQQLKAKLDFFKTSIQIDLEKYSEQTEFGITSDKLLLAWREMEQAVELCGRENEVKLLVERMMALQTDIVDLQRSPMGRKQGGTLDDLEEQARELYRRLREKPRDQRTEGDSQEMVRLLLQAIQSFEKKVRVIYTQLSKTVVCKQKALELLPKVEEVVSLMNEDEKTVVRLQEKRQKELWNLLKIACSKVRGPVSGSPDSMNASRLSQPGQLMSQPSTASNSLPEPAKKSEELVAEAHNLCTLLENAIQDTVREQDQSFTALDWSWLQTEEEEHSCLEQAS

[9] = target: T4, Inhibitor of nuclear factor kappa-B kinase subunit beta (Homo sapiens); details: at 10 µM
[10] = target: Insulin receptor (Homo sapiens) (UniProt P06213); details: at 1 µM
Chain of Insulin receptor (Homo sapiens) (P06213 28-758 limits assumed): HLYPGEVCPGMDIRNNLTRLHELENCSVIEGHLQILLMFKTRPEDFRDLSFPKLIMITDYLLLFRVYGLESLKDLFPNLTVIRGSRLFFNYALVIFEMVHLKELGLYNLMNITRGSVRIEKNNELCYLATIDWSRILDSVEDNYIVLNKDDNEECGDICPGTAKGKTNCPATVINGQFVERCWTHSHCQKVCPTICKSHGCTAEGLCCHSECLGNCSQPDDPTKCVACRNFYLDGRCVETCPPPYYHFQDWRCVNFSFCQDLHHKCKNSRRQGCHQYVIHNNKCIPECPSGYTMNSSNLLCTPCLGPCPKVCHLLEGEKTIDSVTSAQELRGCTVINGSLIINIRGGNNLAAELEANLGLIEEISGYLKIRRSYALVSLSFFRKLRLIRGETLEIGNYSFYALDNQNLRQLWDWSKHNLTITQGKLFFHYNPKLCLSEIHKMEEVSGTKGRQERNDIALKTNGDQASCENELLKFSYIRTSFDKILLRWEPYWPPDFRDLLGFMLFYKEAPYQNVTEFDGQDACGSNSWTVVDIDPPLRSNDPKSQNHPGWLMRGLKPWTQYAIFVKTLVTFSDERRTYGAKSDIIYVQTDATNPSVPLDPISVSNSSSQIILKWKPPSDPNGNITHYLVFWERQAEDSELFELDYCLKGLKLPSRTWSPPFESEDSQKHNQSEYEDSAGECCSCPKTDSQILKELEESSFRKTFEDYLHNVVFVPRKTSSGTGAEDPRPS
Chain of Insulin receptor (Homo sapiens) (P06213 763-1382 limits assumed): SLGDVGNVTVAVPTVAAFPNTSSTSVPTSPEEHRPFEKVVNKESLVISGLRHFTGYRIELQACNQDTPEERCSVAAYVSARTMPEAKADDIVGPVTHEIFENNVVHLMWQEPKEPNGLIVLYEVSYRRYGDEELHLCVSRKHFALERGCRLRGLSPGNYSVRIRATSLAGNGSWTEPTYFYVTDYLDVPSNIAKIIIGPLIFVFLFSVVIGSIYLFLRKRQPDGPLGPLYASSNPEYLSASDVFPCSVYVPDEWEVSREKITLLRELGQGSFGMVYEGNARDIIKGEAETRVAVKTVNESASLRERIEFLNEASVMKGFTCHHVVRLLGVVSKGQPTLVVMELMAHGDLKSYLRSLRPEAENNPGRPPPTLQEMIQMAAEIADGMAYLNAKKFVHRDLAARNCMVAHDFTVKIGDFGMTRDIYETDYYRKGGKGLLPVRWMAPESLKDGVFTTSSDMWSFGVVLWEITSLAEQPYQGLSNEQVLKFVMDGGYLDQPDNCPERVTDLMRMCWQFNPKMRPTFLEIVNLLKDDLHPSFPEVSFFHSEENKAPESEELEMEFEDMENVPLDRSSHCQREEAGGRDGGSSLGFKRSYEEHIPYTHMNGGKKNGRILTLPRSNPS

Chain of Insulin-like growth factor 1 receptor (Homo sapiens) (P08069 31-736 limits assumed): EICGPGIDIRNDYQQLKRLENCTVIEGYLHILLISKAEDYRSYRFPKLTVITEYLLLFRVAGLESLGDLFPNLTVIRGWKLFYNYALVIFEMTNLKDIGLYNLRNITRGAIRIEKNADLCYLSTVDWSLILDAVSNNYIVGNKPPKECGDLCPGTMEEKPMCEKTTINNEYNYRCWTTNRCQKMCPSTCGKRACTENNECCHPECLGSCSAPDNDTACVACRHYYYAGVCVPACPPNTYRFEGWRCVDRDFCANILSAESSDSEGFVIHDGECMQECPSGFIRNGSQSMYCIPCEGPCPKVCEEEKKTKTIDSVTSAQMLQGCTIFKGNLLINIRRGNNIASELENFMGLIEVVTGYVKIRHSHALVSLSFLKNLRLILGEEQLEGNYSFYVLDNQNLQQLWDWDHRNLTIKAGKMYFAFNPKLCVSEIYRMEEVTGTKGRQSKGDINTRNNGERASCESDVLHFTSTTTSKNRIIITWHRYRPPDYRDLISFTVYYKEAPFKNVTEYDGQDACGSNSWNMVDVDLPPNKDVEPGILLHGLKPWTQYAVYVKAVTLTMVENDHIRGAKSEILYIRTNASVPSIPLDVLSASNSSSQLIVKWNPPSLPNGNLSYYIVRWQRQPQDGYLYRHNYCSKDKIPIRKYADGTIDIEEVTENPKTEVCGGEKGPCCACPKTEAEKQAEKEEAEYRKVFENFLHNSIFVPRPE
Chain of Insulin-like growth factor 1 receptor (Homo sapiens) (P08069 741-1367 limits assumed): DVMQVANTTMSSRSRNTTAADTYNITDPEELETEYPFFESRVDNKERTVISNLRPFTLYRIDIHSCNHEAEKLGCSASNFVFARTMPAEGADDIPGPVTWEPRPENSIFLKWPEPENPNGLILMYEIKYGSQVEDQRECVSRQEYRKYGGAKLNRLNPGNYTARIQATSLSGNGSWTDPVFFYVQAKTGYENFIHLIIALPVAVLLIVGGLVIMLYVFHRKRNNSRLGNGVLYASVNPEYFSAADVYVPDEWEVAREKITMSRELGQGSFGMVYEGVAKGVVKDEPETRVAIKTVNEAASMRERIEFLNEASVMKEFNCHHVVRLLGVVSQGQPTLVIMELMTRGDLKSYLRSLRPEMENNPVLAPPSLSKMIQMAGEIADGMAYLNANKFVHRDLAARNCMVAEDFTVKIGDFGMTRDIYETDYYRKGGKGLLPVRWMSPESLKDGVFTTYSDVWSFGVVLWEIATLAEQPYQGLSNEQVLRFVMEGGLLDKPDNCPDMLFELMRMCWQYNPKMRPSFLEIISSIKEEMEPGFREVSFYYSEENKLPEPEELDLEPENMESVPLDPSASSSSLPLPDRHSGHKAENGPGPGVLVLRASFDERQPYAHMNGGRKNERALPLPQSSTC

Row | SMILES | residual activity [1] [%] | residual activity [2] [%] | residual activity [3] [%] | residual activity [4] [%] | residual activity [5] [%] | residual activity [6] [%] | residual activity [7] [%] | residual activity [8] [%] | residual activity [9] [%] | residual activity [10] [%]
1 | c1ccc2c(-c3ccncc3)c[nH]c2c1 | 51 | 87 | 88 | 88 | 79 | 97 | 69 | 105 | 73 | 110
2 | CCN(CC)C(=O)c1ccc(Nc2nc(OCC3CCCCC3)c3nc[nH]c3n2)cc1 | 2 | 82 | 50 | 70 | 16 | – | – | 94 | 69 | 95
3 | CC(C)n1cnc2c(NCc3ccccc3)nc(NCCCO)nc21 | 66 | 93 | 81 | 90 | 87 | 116 | 104 | 110 | 94 | 91
4 | N#C/C(=C(\N)Sc1ccc(N)cc1)c1ccccc1C(F)(F)F | 16 | 101 | 95 | 103 | 102 | 101 | 121 | 106 | 109 | 113
5 | N#CCCc1ccc2c(c1)-c1[nH]c3ccc([N+](=O)[O-])cc3c1CC(=O)N2 | 13 | 73 | 28 | – | – | – | – | – | – | 118
6 | CN(C)CCCn1cc(C2=C(c3c[nH]c4ccccc34)C(=O)NC2=O)c2ccccc21 | 22 | 91 | 71 | 110 | – | 101 | 58 | 104 | 82 | –
7 | O=Nc1c(-c2c(O)[nH]c3ccccc23)[nH]c2ccccc12 | 1 | 104 | 73 | 40 | 20 | 76 | 57 | 87 | 67 | 17
8 | Cn1cc(/C=C2\C(=O)Nc3ccc(S(N)(=O)=O)cc32)c2ccccc21 | 10 | 100 | 96 | 81 | 86 | 100 | 92 | 87 | 78 | 91
9 | COc1cc2ncc(-c3ccccc3)nc2cc1OC | 76 | – | – | – | – | – | – | 95 | 95 | –
10 | COc1cc2ncnc(Nc3ccc(NC(=O)c4ccccc4)cc3)c2cc1OC | 75 | 98 | – | – | 103 | 102 | 96 | 109 | 106 | –
11 | Cc1cc(Nc2nc(-c3ccccc3)nc3ccccc23)n[nH]1 | 0 | 96 | 78 | 20 | 1 | 102 | 72 | 78 | 51 | 16
12 | CCN(CC)CCCCN1c2ccccc2Oc2ccc(Cl)cc21 | 82 | 84 | 105 | 107 | 104 | 97 | 102 | 112 | 105 | 114
13 | N#CC(C#N)=C(N)/C(C#N)=C/c1ccc(O)cc1 | 72 | 91 | 91 | – | – | 96 | 92 | 99 | 93 | –
14 | CNc1cc2c(Nc3cccc(Br)c3)ncnc2cn1 | 64 | 87 | 94 | 96 | 94 | 108 | 101 | 92 | 76 | 91
15 | CC#CC(=O)Nc1cc2c(Nc3ccc(F)c(Cl)c3)ncnc2cn1 | 72 | 74 | 89 | 98 | 93 | 97 | 95 | 96 | 96 | 101
16 | Nc1cccc(-c2cc3c(Oc4cccc(O)c4)ncnc3[nH]2)c1 | 19 | 101 | 56 | 105 | 85 | 88 | 78 | – | 91 | –
17 | O=c1cc(-c2cccc3c2Sc2ccccc2S3)oc(N2CCOCC2)c1 | 80 | 114 | 88 | 105 | 101 | 98 | 93 | 106 | 103 | 105
18 | COc1ccc(C(=O)Nc2sc3c(c2C(N)=O)CCCC3)cc1OC | 71 | 71 | 92 | 87 | 88 | – | 113 | 99 | 88 | 105
19 | O=C1NC(=O)c2c1c1c3ccccc3[nH]c1c1[nH]c3cc(Br)ccc3c21 | 54 | 100 | 98 | 96 | 99 | 89 | 71 | 77 | 100 | 99
